This note sets out measurements from PubChem BioAssay AID602393 (Broad Institute, 2012).

Among all 350,000 compounds or so, about 7,000 (2%) were called active. Cut-off read from the data, not from the text of the source: active = activation above about 40%; inconclusive = no clear call, values can overlap the other calls; inactive = below that. The full list was thinned out, with actives kept by preference.

The assay is described as follows: raisers of Bmi1 knock-in reporter signal – mouse ES cells, Bmi1 luciferase knock-in, single point, esBAF inhibitor project, primary screen (AID 602393).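 Note: 0% = median of the plate's neutral control wells and 100% = double that signal; a rise in the Bmi1 reporter signal indicates esBAF inhibition.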 The note with it: 24 h, at 12.5 µM, active compounds read high, 100% = twice the neutral-well signal.
With `CCOC(=O)c1[nH]c2c(c1C)C(=O)CC(c1ccc(N(C)C)cc1)C2` (configuration not stated), the reporter increase was 51.2% (active).
The figure for `O=C(NCc1ccccc1Cl)C1CCCO1` (configuration not stated) is -4.1% (inactive); for `Cc1ccccc1S(=O)(=O)NCC[C@@H]1CC[C@H](NC(=O)C2CC2)[C@@H](CO)O1` it is -5.25% (inactive).
The figure for `CN1CCN(C(=O)C[C@H]2C[C@@H]3c4cc(NC(=O)NC5CCCC5)ccc4O[C@@H]3[C@@H](CO)O2)CC1` is -0.346% (inactive); for `Cn1c(SCc2nc3ccccc3s2)nnc1-c1ccc2c(c1)OCO2` it is 66.4% (active).
Consider `O=C(C[C@@H]1C=C[C@@H](NS(=O)(=O)c2ccccc2)[C@@H](CO)O1)NCc1ccccc1F`, for which the reporter increase is -1.71% (inactive).
In the case of `O=C(Cn1nnc(-c2ccccc2)n1)NC(=O)NC1CCCC1` it was -2.48% (inactive); in that of `CN1CCN(C(=O)C[C@@H]2CC[C@@H]3[C@H](COC[C@H](O)CN3CC3CCOCC3)O2)CC1`, 3.66% (inactive).
The figure for `COc1ccccc1-c1cn(CC[C@H]2CC[C@H](NC(=O)C3CCOCC3)[C@@H](CO)O2)nn1` is 0.605% (inactive); for `COc1ccccc1NC(=O)CSc1nc2sc3c(c2c(=O)n1-c1ccccc1)CCN(C)C3` it is 50.8% (active); for `CO[C@@H]1CN(C)C(=O)c2cc(NC(=O)c3ccccc3F)ccc2OC[C@@H](C)N(CC2CC2)C[C@H]1C` it is 1.73% (inactive).
The figure for `C[C@H]1CCCCO[C@@H](CN(C)Cc2ccc3c(c2)OCO3)[C@@H](C)CN([C@@H](C)CO)C(=O)c2cc(NS(=O)(=O)c3ccc(F)cc3)ccc2O1` is 3.56% (inactive); for `O=C(C[C@H]1CC[C@@H](NC(=O)Nc2ccc(C(F)(F)F)cc2)[C@H](CO)O1)NCc1cc(F)cc(F)c1` it is 2.19% (inactive); for `COC(=O)C[C@@H]1CC[C@H]2[C@H](COc3ccc(NC(=O)c4cccs4)cc3C(=O)N2C)O1` it is 2.44% (inactive).
As to `Nc1c(C(=O)Nc2ccc3c(c2)OCCO3)nnn1Cc1ccccc1`, the reporter increase was 62.1% (active).
In the case of `C/C=C/c1cnc2c(c1)C(=O)N([C@H](C)CO)C[C@@H](C)[C@H](CN(C)Cc1cccc(C(=O)O)c1)O2`, the reporter increase was -4.01% (inactive).
In the case of `COc1ccc(NC(=O)N(C)C[C@@H]2Oc3c(NC(=O)C4CCOCC4)cccc3C(=O)N([C@H](C)CO)C[C@@H]2C)cc1`, the reporter increase was 1.63% (inactive).
Regarding `C[C@H](CO)N1C[C@H](C)[C@H](CN(C)Cc2ccccn2)Oc2ncc(C#CCc3ccccc3)cc2C1=O`, the reporter increase was -3.58% (inactive).
The figure for `O=C(Nc1ccc(OCCO)cc1)c1csc([C@H]2C[C@H](O)[C@@H](CO)O2)n1` is 0.832% (inactive); for `C[C@H]1CCCCO[C@H](CN(C)C(=O)NC2CCCCC2)[C@@H](C)CN([C@@H](C)CO)C(=O)c2cc(NC(=O)Nc3ccc4c(c3)OCO4)ccc2O1` it is 44.8% (active).
For the compound `C[C@@H]1CN([C@@H](C)CO)S(=O)(=O)c2ccc(/C=C/c3ccccc3)cc2O[C@@H]1CN(C)C(=O)Nc1cc(F)ccc1F`, the reporter increase was 2% (inactive).
In the case of `CCOC(=O)C1(CCOc2ccccc2)CCN(Cc2cc(OC)cc(OC)c2)CC1` it was -7.06% (inactive); in that of `O=C(CCc1ccccc1)NNC(=O)COc1ccc(Cl)cc1`, -7.85% (inactive).
The figure for `C[C@H]1CN([C@@H](C)CO)C(=O)c2cc(Br)cnc2O[C@H]1CN(C)Cc1cccc(F)c1` is -3.97% (inactive); for `COCC1CCN(C(=O)C2CCC(=O)N(CC3CCCCC3)C2)CC1` (configuration not stated) it is -0.459% (inactive).
In the case of `C[C@@H]1CCCCO[C@H](CN(C)C(=O)Cc2ccccc2)[C@@H](C)CN([C@@H](C)CO)C(=O)c2cc(NC(=O)c3ccccc3)ccc2O1` it was -0.116% (inactive); in that of `CC(C)C1CCN(C(=O)C2CCC(=O)N(C3CCCCCC3)C2)CC1` (configuration not stated), 55.6% (active).
Turning to `C[C@@H]1CN([C@@H](C)CO)C(=O)Cc2cc(NC(=O)Nc3cccc4ccccc34)ccc2O[C@@H]1CN(C)CC1CCCCC1`, the reporter increase was -7.15% (inactive).
In the case of `CCCNC(=O)N(C)C[C@H]1Oc2cc(C#C[C@@H](C)O)ccc2S(=O)(=O)N([C@H](C)CO)C[C@H]1C` it was -0.613% (inactive); in that of `CC(=O)c1cnc(SCC(=O)O)nc1C`, -5.69% (inactive).
The figure for `CCN1[C@@H]2Cn3c(ccc(C4=CCCCC4)c3=O)[C@H]1[C@@H](C(=O)N1CCCCC1)[C@@H]2CO` is -1.1% (inactive); for `CCOc1ccc2c(c1)C(c1ccc(C)cc1)=NNC(c1ccc(C)cc1)=N2` it is 67.3% (active).
In the case of `Cc1ccc(CC2CC(=O)N(c3ccc4c(c3)OCCO4)C2=O)cc1` (configuration not stated) it was 11.3% (inactive); in that of `Cc1nonc1C1CCCN1C(=O)c1cc(COc2cccc(C(F)(F)F)c2)on1` (configuration not stated), -1.7% (inactive); in that of `O=C(NNC(=O)c1ccco1)Nc1ccccc1`, 0.317% (inactive).
Consider `COc1ccc(Cl)cc1NC(=O)CN(C)CC(=O)Nc1ccc2c(c1)OCO2`, for which the reporter increase is 0.413% (inactive).
The figure for `CN(C)C(=O)CCc1ccc2c3c([nH]c2c1)[C@]1(C)[C@@H](C(=O)N2CCCCC2)C[C@H](CC(=O)NCCC2=CCCCC2)C(=O)N1CC3` is 8% (inactive).
